These results are taken from PubChem BioAssay (NCATS).

What all share (test): qHTS profiling for inhibitors of Plasmodium falciparum proliferation (AID 504749); note: nearly all actives have a fitted effect of over 60% in size
Common to all, as to details: P. falciparum in erythrocytes, SYBR Green DNA, 72 h; series mostly up to 28.7 µM

The test system of one assay is 7G8. An outline of the steps:
(§1)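 SYBR Green fluorescence (ex 485 nm, em 535 nm) reports parasite DNA after 72 h compound exposure of infected red cells at 0.3% parasitemia, 2.5% hematocrit; signal normalized to 0.29 uM artemisinin and vehicle wells.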

A further assay deals with AA1029. An outline of the steps: as §1
In another assay the test system is AS120. In short, it runs like this: as §1
The test system of a further assay is ATS189. An outline of the steps: as §1
The next assay deals with ATS95. An outline of the steps:
as §1

The test system of the next assay is C2A. An outline of the steps:
as §1

The test system of another assay is CP185. An outline of the steps: as §1
The subject of the next assay is CP191. An outline of the steps: as §1
Another assay concerns CP192. In short, it runs like this:
as §1

Another assay concerns CP194. In short, it runs like this:
as §1

The subject of the next assay is CP201. An outline of the steps: as §1
The subject of the next assay is CP203. An outline of the steps:
as §1

For the next assay, the system named is CP211. An outline of the steps: as §1
In a further assay the test system is CP215. In short, it runs like this:
as §1

The next assay deals with CP217. An outline of the steps:
as §1

The test system of a further assay is CP237. In short, it runs like this: as §1
For a further assay, the system named is CP238. In short, it runs like this:
as §1

For a further assay, the system named is CP247. An outline of the steps:
as §1

In a further assay the test system is CP250. In short, it runs like this:
as §1

A further assay has as its system CP252. An outline of the steps: as §1

Results filed as inconclusive are left out. Activity calls are given as the source filed them. Calls come from the whole dose curve; as a rule, active = well fitted inhibition curve with a large enough effect; inconclusive = small, poorly fitted or top-dose-only effect; inactive = flat fitted curve, though single readings scatter.
Potency is the fitted concentration of half-maximal effect.

In the case of `C=CC(C)(O)CC/C=C(\C)CCC=C(C)C` (configuration not stated), the Potency entry in the assay with 7G8, with AA1029, in the assay on AS120, in the assay on ATS189, with ATS95 and with C2A was “inactive” throughout. The Potency result with CP185, in the assay with CP191, with CP192, in the assay on CP194, in the assay with CP201 and in the assay on CP203 was “inactive” each time. For the same molecule, the Potency result in the assay on CP211, in the assay on CP215, in the assay with CP217, in the assay with CP237, with CP238 and in the assay with CP247 was “inactive” throughout. Also, the Potency result with CP250 and in the assay with CP252 was “inactive” throughout.

In the case of `O=C(NNCS(=O)(=O)O)c1ccncc1`, the Potency result in the assay with 7G8, in the assay on AA1029, in the assay on AS120, in the assay with ATS189, with ATS95 and with C2A was “inactive” throughout. Also, the Potency result in the assay on CP185, in the assay on CP191, in the assay on CP192, with CP194, with CP201 and in the assay on CP203 was “inactive” each time. The Potency result in the assay on CP211, with CP215, with CP217, in the assay with CP237, with CP238 and in the assay with CP247 was “inactive” throughout. In addition, the Potency result with CP250 and in the assay with CP252 was “inactive” throughout.

As to `ClC(Cl)Cl`, the Potency entry in the assay with 7G8, with AA1029, with AS120, in the assay on ATS189, with ATS95 and in the assay on C2A was “inactive” each time. Also, the Potency entry in the assay with CP185, in the assay with CP191, in the assay with CP192, with CP194, with CP201 and in the assay on CP203 was “inactive” throughout. Besides, the Potency result in the assay on CP211, in the assay on CP215, with CP217, in the assay with CP237, with CP238 and in the assay on CP247 was “inactive” in each case. Further, the Potency entry in the assay with CP250 and with CP252 was “inactive” throughout.

In the case of `CCOc1ccc(NC(=S)Nc2ccc(OCC)cc2)cc1`, the Potency entry with 7G8, with AA1029, with AS120, in the assay with ATS189, in the assay on ATS95 and with C2A was “inactive” each time. The Potency result in the assay with CP185, in the assay on CP191, in the assay with CP192, in the assay with CP194, in the assay with CP201 and with CP203 was “inactive” each time. Also, the Potency entry with CP211, with CP215, with CP217, in the assay with CP237, with CP238 and in the assay on CP247 was “inactive” in each case. The Potency result in the assay with CP250 and with CP252 was “inactive” throughout.

`CCOc1ccc(S(=O)(=O)O)c2cccnc12`: the Potency entry in the assay on 7G8, with AA1029, with AS120, with ATS189, in the assay with ATS95 and in the assay on C2A was “inactive” each time. Also, the Potency entry with CP185, in the assay on CP191, in the assay with CP192, in the assay with CP194, in the assay on CP201 and with CP203 was “inactive” each time. The Potency result in the assay with CP211, in the assay on CP215, in the assay with CP217, in the assay with CP237, in the assay with CP238 and with CP247 was “inactive” each time. The Potency entry with CP250 and with CP252 was “inactive” throughout.

As to `NCC[C@H](O)C(=O)N[C@@H]1C[C@H](N)[C@@H](O[C@H]2O[C@H](CN)[C@@H](O)[C@H](O)[C@H]2O)[C@H](O)[C@H]1O[C@H]1O[C@H](CO)[C@@H](O)[C@H](N)[C@H]1O`, the Potency entry with 7G8, in the assay on AA1029, in the assay on AS120, in the assay with ATS189, in the assay with ATS95 and in the assay on C2A was “inactive” in each case. For the same molecule, the Potency entry in the assay on CP185, in the assay on CP191, in the assay on CP192, with CP194, in the assay on CP201 and in the assay with CP203 was “inactive” throughout. In addition, the Potency result in the assay on CP211, in the assay with CP215, in the assay on CP217, with CP237, in the assay on CP238 and with CP247 was “inactive” each time. For the same molecule, the Potency entry with CP250 and in the assay on CP252 was “inactive” each time.

For `CCCOC(=O)c1ccccc1O`, the Potency result in the assay with 7G8, with AA1029, in the assay with AS120, in the assay on ATS189, with ATS95 and in the assay on C2A was “inactive” throughout. Besides, the Potency entry with CP185, with CP191, in the assay on CP192, in the assay on CP194, with CP201 and with CP203 was “inactive” in each case. Moreover, the Potency entry in the assay with CP211, in the assay with CP215, with CP217, in the assay with CP237, in the assay with CP238 and in the assay with CP247 was “inactive” throughout. Further, the Potency entry in the assay on CP250 and in the assay with CP252 was “inactive” throughout.

Regarding `O=C(O)[C@H]1C(=CCO)O[C@H]2CC(=O)N12`, the Potency result in the assay with 7G8, with AA1029, in the assay on AS120, with ATS189, in the assay on ATS95 and in the assay with C2A was “inactive” throughout. For the same molecule, the Potency entry with CP185, in the assay on CP191, in the assay on CP192, with CP194, with CP201 and in the assay with CP203 was “inactive” in each case. Further, the Potency result in the assay with CP211, with CP215, in the assay with CP217, with CP237, with CP238 and with CP247 was “inactive” in each case. Further, the Potency entry in the assay on CP250 and in the assay with CP252 was “inactive” in each case.

Regarding `Cc1cccc(Nc2ncccc2C(=O)O)c1C`, the Potency entry with 7G8, in the assay with AA1029, with AS120, with ATS189, in the assay on ATS95 and with C2A was “inactive” each time. Also, the Potency result in the assay on CP185, in the assay with CP191, with CP192, with CP194, in the assay with CP201 and in the assay on CP203 was “inactive” in each case. Moreover, the Potency entry in the assay on CP211, in the assay on CP215, with CP217, with CP237, with CP238 and with CP247 was “inactive” each time. For the same molecule, the Potency result in the assay on CP250 and in the assay with CP252 was “inactive” in each case.

For the molecule `C=C1C(CCl)(CCl)C2(Cl)C(Cl)C(Cl)C1(Cl)C2(Cl)Cl` (configuration not stated), the Potency in the assay with 7G8 is 0.282 µM (active); in the assay on AA1029, 3.16 µM (active); with AS120 it was 2 µM (active); in the assay with ATS189, 3.16 µM (active); with ATS95 it was 3.16 µM (active); in the assay on C2A, 3.16 µM (active). For the same molecule, the Potency in the assay with CP185 is 3.16 µM (active); in the assay with CP191, 3.16 µM (active); with CP192 it was 5.36 µM (active); in the assay with CP194, 6.75 µM (active); in the assay on CP201, 13.5 µM (active); with CP203 it was 3.79 µM (active). Also, the Potency in the assay with CP211 was 12 µM (active); in the assay on CP215, 3.79 µM (active); in the assay with CP217 it was 3.16 µM (active); with CP237, 3.16 µM (active); in the assay with CP238 it was 3.16 µM (active); in the assay on CP247, 3.16 µM (active). The Potency in the assay on CP250 was 1.12 µM (active); with CP252, 3.16 µM (active).

As to `C=CCOc1ccc(CC(=O)O)cc1Cl`, the Potency entry in the assay with 7G8, with AA1029, in the assay with AS120, in the assay on ATS189, in the assay on ATS95 and with C2A was “inactive” in each case. Moreover, the Potency entry in the assay with CP185, in the assay with CP191, with CP192, with CP194, in the assay on CP201 and with CP203 was “inactive” each time. Moreover, the Potency result in the assay on CP211, with CP215, in the assay on CP217, with CP237, in the assay on CP238 and in the assay with CP247 was “inactive” throughout. In addition, the Potency entry in the assay on CP250 and in the assay with CP252 was “inactive” each time.

For the molecule `CCCC(CCC)C(=O)OC1C[C@H]2CC[C@@H](C1)[N+]2(C)C` (some centres not stated), the Potency with 7G8 and in the assay on AA1029 was 11.2 µM (active) each time.

Consider `OC/C=C/c1ccccc1`, for which the Potency entry in the assay with 7G8, in the assay with AA1029, with AS120, with ATS189, in the assay on ATS95 and in the assay on C2A was “inactive” in each case. Moreover, the Potency result in the assay on CP185, with CP191, in the assay with CP192, in the assay on CP194, in the assay with CP201 and with CP203 was “inactive” each time. Moreover, the Potency result in the assay with CP211, in the assay on CP215, with CP217, in the assay on CP237, in the assay with CP238 and in the assay with CP247 was “inactive” in each case. Also, the Potency result in the assay with CP250 and in the assay on CP252 was “inactive” each time.
